Source: the supplement of paper PMC11732987, “Enantioselective OTUD7B fragment discovery through chemoproteomics screening and high-throughput optimisation” (Communications Chemistry, 2025)
Values without a mark were called inactive.

Experiments:
Experiment in all cases: log2 ratio of Biotin-Ahx-Ub-VS probe labelling (fragment/DMSO); higher = less target engagement (more negative = stronger competition), active = hit call of the paper (q ≤ 0.05, log2 ratio ≤ -1)
Details in all cases: compound concentration: 200 uM; treatment time: 3 h
UniProt O00507 = target: UniProt O00507
UniProt O00507, sequence (O00507 whole entry, the tested form may be a part): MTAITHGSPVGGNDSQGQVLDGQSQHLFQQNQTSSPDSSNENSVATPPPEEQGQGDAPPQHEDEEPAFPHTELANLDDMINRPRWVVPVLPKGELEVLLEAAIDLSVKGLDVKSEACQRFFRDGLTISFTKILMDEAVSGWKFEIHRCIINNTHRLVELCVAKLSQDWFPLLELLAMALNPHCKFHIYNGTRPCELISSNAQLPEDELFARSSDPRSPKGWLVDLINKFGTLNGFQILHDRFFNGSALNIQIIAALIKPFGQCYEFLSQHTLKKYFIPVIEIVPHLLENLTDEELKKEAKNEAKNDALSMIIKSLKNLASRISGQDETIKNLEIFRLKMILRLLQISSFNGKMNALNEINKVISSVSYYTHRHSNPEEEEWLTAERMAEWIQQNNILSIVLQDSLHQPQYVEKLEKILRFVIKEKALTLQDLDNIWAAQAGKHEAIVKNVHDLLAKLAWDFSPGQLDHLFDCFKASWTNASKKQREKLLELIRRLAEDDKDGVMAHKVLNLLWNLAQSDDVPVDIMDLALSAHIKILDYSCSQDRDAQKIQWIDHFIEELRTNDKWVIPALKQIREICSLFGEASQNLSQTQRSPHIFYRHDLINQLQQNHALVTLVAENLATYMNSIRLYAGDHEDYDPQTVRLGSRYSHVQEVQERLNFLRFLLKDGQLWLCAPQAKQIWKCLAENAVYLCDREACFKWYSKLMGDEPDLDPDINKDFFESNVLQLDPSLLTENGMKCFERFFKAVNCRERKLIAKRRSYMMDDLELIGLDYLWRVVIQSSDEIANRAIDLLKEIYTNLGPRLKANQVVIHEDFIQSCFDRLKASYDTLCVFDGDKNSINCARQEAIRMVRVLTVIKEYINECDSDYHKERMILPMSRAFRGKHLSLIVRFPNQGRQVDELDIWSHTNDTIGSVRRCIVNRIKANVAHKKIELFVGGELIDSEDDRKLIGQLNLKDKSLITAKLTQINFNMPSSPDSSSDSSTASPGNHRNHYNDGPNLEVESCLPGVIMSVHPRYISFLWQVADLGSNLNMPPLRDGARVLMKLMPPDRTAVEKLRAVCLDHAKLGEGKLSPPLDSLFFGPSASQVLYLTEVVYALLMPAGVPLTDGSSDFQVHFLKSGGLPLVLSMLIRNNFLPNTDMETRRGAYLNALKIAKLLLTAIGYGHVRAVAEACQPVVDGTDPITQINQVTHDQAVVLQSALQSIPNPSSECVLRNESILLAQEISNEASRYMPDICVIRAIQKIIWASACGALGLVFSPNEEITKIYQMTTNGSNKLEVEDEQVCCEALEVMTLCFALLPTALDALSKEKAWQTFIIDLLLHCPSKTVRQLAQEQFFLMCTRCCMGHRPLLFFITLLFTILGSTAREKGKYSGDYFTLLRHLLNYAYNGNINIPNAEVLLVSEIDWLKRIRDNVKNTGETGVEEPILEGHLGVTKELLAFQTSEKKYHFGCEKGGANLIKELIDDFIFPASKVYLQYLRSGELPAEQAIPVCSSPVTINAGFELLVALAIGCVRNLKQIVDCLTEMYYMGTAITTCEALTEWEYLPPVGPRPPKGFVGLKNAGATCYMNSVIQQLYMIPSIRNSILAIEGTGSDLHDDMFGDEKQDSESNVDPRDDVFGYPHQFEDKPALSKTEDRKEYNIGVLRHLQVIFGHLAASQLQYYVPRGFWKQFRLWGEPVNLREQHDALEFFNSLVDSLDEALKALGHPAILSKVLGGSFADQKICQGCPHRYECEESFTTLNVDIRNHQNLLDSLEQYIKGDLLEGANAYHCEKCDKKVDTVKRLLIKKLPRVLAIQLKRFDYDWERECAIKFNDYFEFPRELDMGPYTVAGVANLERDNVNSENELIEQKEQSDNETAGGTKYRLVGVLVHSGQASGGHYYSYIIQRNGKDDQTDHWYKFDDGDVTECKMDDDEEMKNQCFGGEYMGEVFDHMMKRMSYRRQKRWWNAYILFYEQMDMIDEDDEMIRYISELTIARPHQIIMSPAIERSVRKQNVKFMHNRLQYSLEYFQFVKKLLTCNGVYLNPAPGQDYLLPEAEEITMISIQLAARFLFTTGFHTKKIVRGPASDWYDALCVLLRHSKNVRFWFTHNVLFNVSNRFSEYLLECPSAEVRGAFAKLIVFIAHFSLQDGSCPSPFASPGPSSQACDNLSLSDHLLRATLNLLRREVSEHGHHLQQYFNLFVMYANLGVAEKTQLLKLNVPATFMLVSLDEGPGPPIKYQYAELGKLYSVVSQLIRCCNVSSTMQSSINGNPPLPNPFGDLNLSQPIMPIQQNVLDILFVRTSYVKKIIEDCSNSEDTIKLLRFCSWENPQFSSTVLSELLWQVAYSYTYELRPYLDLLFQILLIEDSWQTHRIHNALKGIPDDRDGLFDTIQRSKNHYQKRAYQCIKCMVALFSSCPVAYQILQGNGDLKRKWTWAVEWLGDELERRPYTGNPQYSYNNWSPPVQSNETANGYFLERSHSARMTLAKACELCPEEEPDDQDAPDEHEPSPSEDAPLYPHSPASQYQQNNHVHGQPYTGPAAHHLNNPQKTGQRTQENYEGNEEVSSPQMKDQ
In short: (§1)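 Values give the average log2 ratio of fragment to vehicle, assessed by unpaired t-test on global-median-normalised Spectronaut label-free quantities. Proteins needed ≥2 unique peptides. HEK293T lysate (495 µg per sample) was treated in triplicate with fragment at 200 µM or vehicle for 3 h and then with Biotin-Ahx-Ub-VS at 0.5 µM final for 1 h. Labelled DUBs were NeutrAvidin-enriched, digested and run by diaPASEF LC-MS/MS.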

UniProt P51784 = target: UniProt P51784
UniProt P51784, sequence (P51784 whole entry): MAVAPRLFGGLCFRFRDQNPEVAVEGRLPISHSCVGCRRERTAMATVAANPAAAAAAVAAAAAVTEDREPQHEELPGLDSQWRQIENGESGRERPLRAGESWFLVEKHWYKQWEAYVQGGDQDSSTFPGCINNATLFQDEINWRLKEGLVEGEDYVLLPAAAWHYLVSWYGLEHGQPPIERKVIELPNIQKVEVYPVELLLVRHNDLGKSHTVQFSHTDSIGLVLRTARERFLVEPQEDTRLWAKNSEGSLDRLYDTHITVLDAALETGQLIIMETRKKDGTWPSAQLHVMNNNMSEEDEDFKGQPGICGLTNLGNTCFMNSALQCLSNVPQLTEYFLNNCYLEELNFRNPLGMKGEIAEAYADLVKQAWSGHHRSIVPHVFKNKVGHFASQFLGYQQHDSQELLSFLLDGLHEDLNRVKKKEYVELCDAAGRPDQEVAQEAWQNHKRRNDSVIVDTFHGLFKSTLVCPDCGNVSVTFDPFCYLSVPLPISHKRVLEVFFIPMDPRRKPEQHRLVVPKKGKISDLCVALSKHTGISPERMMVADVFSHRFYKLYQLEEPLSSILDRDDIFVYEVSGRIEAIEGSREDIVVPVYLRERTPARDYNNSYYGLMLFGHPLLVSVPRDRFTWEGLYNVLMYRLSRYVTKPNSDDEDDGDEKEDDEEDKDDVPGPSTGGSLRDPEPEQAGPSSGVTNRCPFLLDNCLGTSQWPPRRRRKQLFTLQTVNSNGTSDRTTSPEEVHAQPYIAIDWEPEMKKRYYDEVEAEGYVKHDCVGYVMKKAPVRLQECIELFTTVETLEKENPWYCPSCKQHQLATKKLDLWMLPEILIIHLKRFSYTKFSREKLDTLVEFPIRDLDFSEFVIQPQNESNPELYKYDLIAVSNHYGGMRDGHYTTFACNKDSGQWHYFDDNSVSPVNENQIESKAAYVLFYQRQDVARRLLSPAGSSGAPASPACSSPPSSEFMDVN
In short: as §1

UniProt Q5T2D3 = target: T1, UniProt Q5T2D3
T1 sequence (whole entry): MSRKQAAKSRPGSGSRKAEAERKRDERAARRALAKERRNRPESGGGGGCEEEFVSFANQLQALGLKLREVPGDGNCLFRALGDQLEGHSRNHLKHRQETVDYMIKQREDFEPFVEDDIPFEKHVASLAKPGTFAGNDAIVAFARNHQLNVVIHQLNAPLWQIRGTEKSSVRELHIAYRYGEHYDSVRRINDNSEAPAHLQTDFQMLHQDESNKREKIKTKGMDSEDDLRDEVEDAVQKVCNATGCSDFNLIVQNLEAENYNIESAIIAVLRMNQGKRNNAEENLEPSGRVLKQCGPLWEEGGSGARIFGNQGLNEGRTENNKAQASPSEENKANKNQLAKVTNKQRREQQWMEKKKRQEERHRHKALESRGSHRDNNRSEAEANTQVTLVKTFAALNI
In short: as §1

UniProt Q8TE49 = target: T2, UniProt Q8TE49
T2 sequence (whole entry): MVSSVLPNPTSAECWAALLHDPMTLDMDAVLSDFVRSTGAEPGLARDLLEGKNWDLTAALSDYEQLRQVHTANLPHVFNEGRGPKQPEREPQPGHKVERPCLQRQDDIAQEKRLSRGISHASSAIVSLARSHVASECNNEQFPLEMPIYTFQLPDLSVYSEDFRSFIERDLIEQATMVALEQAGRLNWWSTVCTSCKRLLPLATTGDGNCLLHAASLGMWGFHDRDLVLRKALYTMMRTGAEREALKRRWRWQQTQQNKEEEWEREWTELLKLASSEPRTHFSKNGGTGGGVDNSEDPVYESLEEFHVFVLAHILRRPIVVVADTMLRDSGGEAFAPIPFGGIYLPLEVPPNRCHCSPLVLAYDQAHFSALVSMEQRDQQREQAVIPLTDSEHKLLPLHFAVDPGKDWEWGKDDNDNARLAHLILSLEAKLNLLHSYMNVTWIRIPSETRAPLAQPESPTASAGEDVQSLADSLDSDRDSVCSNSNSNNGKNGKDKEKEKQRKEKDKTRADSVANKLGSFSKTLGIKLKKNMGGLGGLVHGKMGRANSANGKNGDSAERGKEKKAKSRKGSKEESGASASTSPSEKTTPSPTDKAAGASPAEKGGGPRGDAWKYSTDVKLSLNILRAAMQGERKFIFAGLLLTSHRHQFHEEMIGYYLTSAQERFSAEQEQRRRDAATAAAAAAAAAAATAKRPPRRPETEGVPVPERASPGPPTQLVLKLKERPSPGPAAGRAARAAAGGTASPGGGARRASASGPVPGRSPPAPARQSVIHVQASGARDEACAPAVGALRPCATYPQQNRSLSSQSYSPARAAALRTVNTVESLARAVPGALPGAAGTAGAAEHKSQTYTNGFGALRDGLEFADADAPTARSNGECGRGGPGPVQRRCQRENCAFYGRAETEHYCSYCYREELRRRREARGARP
In short: as §1

UniProt Q9P2H5 = target: T3, UniProt Q9P2H5
T3 sequence (whole entry): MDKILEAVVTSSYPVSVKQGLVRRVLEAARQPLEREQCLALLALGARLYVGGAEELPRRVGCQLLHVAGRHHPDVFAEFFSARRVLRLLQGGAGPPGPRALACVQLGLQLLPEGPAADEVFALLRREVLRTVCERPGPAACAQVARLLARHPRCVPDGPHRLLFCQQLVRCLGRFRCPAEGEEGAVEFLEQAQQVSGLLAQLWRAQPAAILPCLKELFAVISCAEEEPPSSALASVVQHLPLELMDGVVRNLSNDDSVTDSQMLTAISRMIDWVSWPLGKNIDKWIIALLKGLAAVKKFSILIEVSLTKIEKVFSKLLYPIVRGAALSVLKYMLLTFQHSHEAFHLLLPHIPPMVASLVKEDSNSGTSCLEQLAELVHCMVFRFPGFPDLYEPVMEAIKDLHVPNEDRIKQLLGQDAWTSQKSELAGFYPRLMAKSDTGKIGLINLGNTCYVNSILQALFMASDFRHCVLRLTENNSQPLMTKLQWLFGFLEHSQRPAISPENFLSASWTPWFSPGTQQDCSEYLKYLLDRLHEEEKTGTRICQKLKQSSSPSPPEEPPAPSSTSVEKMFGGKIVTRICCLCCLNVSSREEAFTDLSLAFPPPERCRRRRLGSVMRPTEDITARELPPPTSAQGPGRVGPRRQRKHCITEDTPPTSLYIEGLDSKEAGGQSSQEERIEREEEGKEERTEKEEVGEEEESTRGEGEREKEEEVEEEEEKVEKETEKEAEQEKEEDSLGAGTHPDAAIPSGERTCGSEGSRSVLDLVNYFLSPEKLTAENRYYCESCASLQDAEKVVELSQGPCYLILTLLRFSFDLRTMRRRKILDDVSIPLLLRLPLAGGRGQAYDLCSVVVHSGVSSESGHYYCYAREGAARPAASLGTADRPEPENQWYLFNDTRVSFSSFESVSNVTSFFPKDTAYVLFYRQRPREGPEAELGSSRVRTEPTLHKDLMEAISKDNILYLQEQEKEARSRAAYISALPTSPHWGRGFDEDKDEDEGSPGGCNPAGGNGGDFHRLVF
In short: as §1

UniProt Q9UGI0 = target: T4, UniProt Q9UGI0
T4 sequence (whole entry): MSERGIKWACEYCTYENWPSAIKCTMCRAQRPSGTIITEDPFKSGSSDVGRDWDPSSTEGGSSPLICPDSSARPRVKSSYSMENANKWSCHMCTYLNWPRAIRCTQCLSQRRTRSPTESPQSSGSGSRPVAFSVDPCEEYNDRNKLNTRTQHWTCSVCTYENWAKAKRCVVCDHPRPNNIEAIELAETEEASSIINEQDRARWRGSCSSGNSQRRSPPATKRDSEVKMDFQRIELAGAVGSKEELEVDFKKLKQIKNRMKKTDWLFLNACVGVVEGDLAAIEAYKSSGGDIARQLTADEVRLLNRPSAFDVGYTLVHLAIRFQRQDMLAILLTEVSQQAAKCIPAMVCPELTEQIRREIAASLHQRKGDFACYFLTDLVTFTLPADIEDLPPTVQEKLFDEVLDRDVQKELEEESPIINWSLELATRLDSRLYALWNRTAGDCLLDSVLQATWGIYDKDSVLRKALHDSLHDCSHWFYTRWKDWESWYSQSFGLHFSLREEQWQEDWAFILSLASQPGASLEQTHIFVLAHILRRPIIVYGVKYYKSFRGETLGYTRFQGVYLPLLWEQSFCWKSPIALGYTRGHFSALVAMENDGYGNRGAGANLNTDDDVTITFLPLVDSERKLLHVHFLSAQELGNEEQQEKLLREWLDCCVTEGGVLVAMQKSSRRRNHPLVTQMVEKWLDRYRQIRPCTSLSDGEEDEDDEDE
In short: as §1

YOD1 = target: T5, YOD1 (UniProt Q5VVQ6)
T5 sequence (whole entry): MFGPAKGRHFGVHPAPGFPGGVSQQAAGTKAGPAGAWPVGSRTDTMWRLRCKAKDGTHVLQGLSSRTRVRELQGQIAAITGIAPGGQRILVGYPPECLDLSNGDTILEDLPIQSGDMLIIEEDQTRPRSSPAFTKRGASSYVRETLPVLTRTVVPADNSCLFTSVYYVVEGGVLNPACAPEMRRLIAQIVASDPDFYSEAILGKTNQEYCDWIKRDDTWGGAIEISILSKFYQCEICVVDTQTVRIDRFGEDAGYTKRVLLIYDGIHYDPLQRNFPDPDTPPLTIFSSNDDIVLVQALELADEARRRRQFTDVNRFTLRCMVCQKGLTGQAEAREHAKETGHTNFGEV
In short: as §1

Row | Compound | log2 ratio of Biotin-Ahx-Ub-VS probe labelling (UniProt O00507) | log2 ratio of Biotin-Ahx-Ub-VS probe labelling (UniProt P51784) | log2 ratio of Biotin-Ahx-Ub-VS probe labelling (UniProt Q5T2D3) | log2 ratio of Biotin-Ahx-Ub-VS probe labelling (UniProt Q8TE49) | log2 ratio of Biotin-Ahx-Ub-VS probe labelling (UniProt Q9P2H5) | log2 ratio of Biotin-Ahx-Ub-VS probe labelling (UniProt Q9UGI0) | log2 ratio of Biotin-Ahx-Ub-VS probe labelling (YOD1)
1 | O=C(CCl)Nc1ccc(Cl)c(F)c1 | -0.588 | -0.219 | -0.339 | -0.571 | -0.0638 | -1.27 (active) | -0.313
2 | O=C(CCl)N1CCOCC1C1CC1 (stereo not drawn) | -0.0511 | 0.141 | -0.288 | -0.663 | -0.279 | -0.344 | -0.172
3 | O=C(CCl)Nc1ccccc1C(F)(F)F | -0.463 | -0.127 | -0.319 | -0.411 | 0.0663 | -0.466 | -0.621
4 | Cl.O=C(CCl)NCc1ccnc(Oc2ccccc2F)c1 | -0.125 | 0.0358 | -0.167 | -0.406 | -0.188 | -0.246 | -0.103
5 | O=C(CCl)N1CCOC(CCc2ccccc2)C1 (stereo not drawn) | -0.798 | -0.097 | -0.306 | -0.84 | -0.236 | -0.876 | -0.418
6 | O=C(CCl)N1CCC(C(=O)N2CCCC2)CC1 | -0.126 | -0.2 | -0.068 | -0.199 | -0.139 | 0.0373 | 0.122
7 | O=C(CCl)Nc1cccc(C(=O)N2CCSCC2)c1 | -0.587 | -0.172 | -0.17 | -0.399 | 0.0593 | -0.309 | -0.58
8 | O=C(CCl)N1CCC(c2noc3cc(F)ccc23)CC1 | -0.609 | 0.00105 | -0.212 | -0.807 | -0.0991 | -1.02 (active) | -0.0109
9 | CN(C(=O)CCl)c1nc2ccccc2s1 | 0.257 | -0.083 | -0.0566 | -0.558 | -0.266 | -1.12 (active) | 0.155
10 | CC(NC(=O)CCl)c1cccc(Cl)c1 (stereo not drawn) | -0.176 | -0.0638 | -0.271 | -0.632 | -0.25 | -1.18 (active) | -0.167
11 | O=C(CCl)N1CCC(c2nc3ccccc3o2)CC1 | -0.57 | -0.0526 | -0.14 | -0.625 | -0.191 | -0.567 | -0.217
12 | O=C(CCl)N1CCOC2(CCC2)C1 | 0.31 | 0.244 | 0.00991 | -0.696 | 0.0475 | -0.71 | 0.154
13 | O=C(CCl)NCCc1ccc2c(c1)OCCO2 | -0.489 | 0.0955 | -0.249 | -0.327 | -0.0308 | -0.256 | -0.414
14 | O=C(CCl)N1CCN(c2nc3ccccc3o2)CC1 | -0.666 | -0.255 | -0.0854 | -0.515 | -0.57 | -0.691 | -0.434
15 | O=C(CCl)Nc1cc(Cl)ccc1-n1cncn1 | -1.06 (active) | -0.871 | -0.95 | -1.44 (active) | -0.954 | -1.05 (active) | -1.12 (active)
16 | O=C(CCl)N1CCCN(C(=O)c2ccc(Cl)cc2)CC1 | -0.381 | -0.139 | -0.134 | -0.265 | -0.166 | -0.84 | -0.417
17 | Cc1nc(CNC(=O)CCl)c2ccccn12.Cl | 0.444 | -0.0444 | -0.454 | -0.499 | -0.818 | -0.311 | 0.114
18 | Cc1cccc(C(CNC(=O)CCl)N2CCOCC2)c1.Cl (stereo not drawn) | 0.29 | -0.0777 | -0.329 | -0.249 | -0.237 | 0.0449 | -0.28
19 | Cc1ncsc1CCNC(=O)CCl | 0.115 | 0.269 | -0.0368 | -0.0765 | -0.0174 | -0.0599 | 0.0977
